Measurements published in PubChem BioAssay AID434962 (The Scripps Research Institute Molecular Screening Center, 2010).
Out of some 320,000 compounds screened, about 1,300 (0.41%) were called active.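 How the source made its calls: active means percent inhibition above the average of all tested compounds plus 3 SD, set per screening campaign (cut at about 16% in these data); inactive means the rest.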 The entries come from a sample that favours actives as a whole.

These molecules were tested against Insulin-degrading enzyme (Homo sapiens) (UniProt P14735) (assay: cellular IDE Abeta-cleavage inhibition – fluorescence polarization, HEK cells, FAbetaB substrate, primary screen (AID 434962;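 further: IDE supplied by intact live HEK cells; FP after avidin binding of uncleaved biotin substrate so inhibition keeps polarization high; 0% = DMSO wells and 100% = 60 µM reference IDE inhibitor Ii1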)). Details: at 5.59 µM, stronger effect = higher value.
Insulin-degrading enzyme (Homo sapiens), sequence (P14735 whole entry, looked up): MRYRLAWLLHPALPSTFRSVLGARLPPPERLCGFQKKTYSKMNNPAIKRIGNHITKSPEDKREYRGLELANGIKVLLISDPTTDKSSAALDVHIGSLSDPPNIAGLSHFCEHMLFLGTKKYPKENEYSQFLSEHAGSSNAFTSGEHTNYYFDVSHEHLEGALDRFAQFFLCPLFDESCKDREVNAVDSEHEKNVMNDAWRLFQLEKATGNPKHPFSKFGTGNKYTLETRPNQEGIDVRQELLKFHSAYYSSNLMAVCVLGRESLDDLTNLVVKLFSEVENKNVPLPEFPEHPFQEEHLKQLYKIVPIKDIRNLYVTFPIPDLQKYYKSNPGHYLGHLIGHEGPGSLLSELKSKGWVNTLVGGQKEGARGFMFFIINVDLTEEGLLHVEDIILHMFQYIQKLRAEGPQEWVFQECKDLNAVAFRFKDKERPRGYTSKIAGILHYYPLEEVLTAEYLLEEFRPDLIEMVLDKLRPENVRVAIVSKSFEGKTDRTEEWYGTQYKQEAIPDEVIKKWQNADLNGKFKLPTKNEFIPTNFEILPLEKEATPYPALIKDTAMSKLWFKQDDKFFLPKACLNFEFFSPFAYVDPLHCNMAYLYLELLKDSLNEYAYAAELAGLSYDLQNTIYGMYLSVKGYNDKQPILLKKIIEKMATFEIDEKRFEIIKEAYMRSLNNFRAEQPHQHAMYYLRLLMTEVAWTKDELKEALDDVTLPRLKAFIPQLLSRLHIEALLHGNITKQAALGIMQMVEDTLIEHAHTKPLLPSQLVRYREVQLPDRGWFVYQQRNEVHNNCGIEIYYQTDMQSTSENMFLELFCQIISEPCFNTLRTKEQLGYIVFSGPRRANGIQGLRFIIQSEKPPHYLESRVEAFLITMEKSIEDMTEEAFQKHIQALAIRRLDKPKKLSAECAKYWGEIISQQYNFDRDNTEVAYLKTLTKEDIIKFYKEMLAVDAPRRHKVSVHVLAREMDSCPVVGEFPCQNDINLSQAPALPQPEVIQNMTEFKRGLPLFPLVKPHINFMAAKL

inhibition, inactive:
COc1ccc(N(C(=O)c2cccnc2)S(=O)(=O)c2ccc(OC)c(OC)c2)cc1 -4.14%
CCc1ccc(CNC(=O)C2CC(=O)N(CCc3ccc(C)cc3)C2)cc1 (configuration not stated) -4.43%
O=C(O)c1cc(S(=O)(=O)NC2CCCc3ccccc32)ccc1O (configuration not stated) -0.45%
NC(=O)c1cc2ccccc2o/c1=N/NC(=O)c1cccc(F)c1 7.74%
COc1ccc(/C=C(\NC(=O)c2ccccc2)C(=O)NCCN2CCOCC2)cc1OC 0.14%
Cc1c(C(=O)Nc2cccc(S(=O)(=O)N3CCOCC3)c2)oc2ccccc12 -1.96%
COCCNC(=O)/C(C#N)=C/c1cccc(OCc2ccccc2)c1 3.27%
COc1ccc(OCCCn2cccc2/C=C2/C(=N)N3OC(C)=CC3=NC2=O)cc1 1.48%
COC(=O)c1ccc(/C=C/c2c(-c3ccc(OC)cc3)sc3ccccc23)cc1 1.82%
CN(C)Cc1ccc(F)cc1Sc1cc(Cl)ccc1Cl 7.05%
Cc1nc2ccccc2c(=O)n1NC(=O)c1ccccc1 7.25%
COc1cc(C(=O)Nc2cc(C(F)(F)F)ccc2-n2cncn2)cc(OC)c1OC -10.1%
CN(C)/C=C/C(=O)c1cnc2sccn2c1=O -1.17%
Clc1ccccc1-c1cc(COc2ccc3ccccc3c2)no1 3.18%
Cn1cncc1C#Cc1c(-c2ccsc2)sc2ccccc12 2.04%
O=C(NCCc1c[nH]c2ccccc12)C1CCN(Cc2ccc(Br)cc2)CC1 -4.77%
CS(=O)(=O)N(Cc1ccccc1Cl)c1ccc(C(=O)NCc2cccnc2)cc1 12.1%
CCOc1ccc(C2=CC(c3ccccc3)n3ncnc3N2)cc1 (configuration not stated) 7.53%
CC1C(=O)Nc2ccc(S(=O)(=O)N3CCN(c4ccccc4F)CC3)cc2NC1=O (configuration not stated) 1.3%
COc1ccc(NC(=O)CSc2nnc(C3CC3)n2C)cc1S(=O)(=O)N1CCCCC1 0.43%
Cc1cc2c(cc1S(=O)(=O)NCc1ccc(Cl)cc1)OCC(=O)N2 5.28%
COc1ccc(/C=C2\SC(=S)N(CCCC(=O)NC3CCCC3)C2=O)cc1OC -2.87%
O=C(Nc1ccccc1)N1CCN(C2c3ccccc3-c3ccccc32)CC1 0.11%
Cc1ccc(CSCC(=O)N(C)CC(=O)Nc2cccc(F)c2)cc1 5.39%
COc1ccccc1-c1n[nH]c2c1[C@H](C)CC[C@H]2C(C)C 0.94%
COc1ccc(N2C(=O)/C(=C\c3ccco3)N=C2SCC(N)=O)cc1Cl 6.2%
Cc1ccc2nc(/C(C#N)=C\c3ccc(OC(=O)c4cccs4)cc3)[nH]c2c1 6.77%
CCOc1ccc(NC(=O)c2ccc(NC(=O)C3CCCO3)cc2)cc1 (configuration not stated) 3.26%
CCc1ccc(N(C(=O)c2csnn2)C(C(=O)NC2CCCCC2)c2ccncc2)cc1 (configuration not stated) 3.98%
CNC(=O)/C(C#N)=C/c1c(F)cccc1Cl -1.39%
CCc1nc(SCC(=O)NNC(=O)c2ccc(C)cc2)c2ccccc2n1 0.32%
CCN1CCCC1Cn1cnc2c([nH]c3cc(OC)ccc32)c1=O (configuration not stated) 6.02%
O=C(CCN1C(=O)COc2ccccc21)NCCCN1CCN(c2ccc(F)cc2)CC1 -5.39%
CC(C)OCCCNC(=S)N1CCC(C(=O)c2ccc3c(c2)OCCO3)CC1 7.22%
CCc1ccc(N(CC(=O)NCc2cccnc2)S(=O)(=O)c2ccccc2)cc1 8.22%
COc1ccc(NC(=O)C(C)SCc2ccccc2)cc1 (configuration not stated) -4.67%
COc1ccc(N2CCN(Cc3ccc(Br)s3)CC2)cc1 -4.53%
COc1ccc(CCNC(=O)CC2SC(=Nc3cc(C)cc(C)c3)NC2=O)cc1OC (configuration not stated) 2.28%
COc1ccc(-c2onc3ccc(C(C)=O)cc23)cc1 -1.49%
CN(C(=O)COC(=O)c1ccc(Br)o1)c1c(N)n(Cc2ccccc2)c(=O)[nH]c1=O 5.15%
Cc1ccccc1-n1c(C)cc(/C=N/NC(=O)c2ccc(CN3CCOCC3)cc2)c1C -1.59%
COc1ccc(C)cc1NC(=O)c1cc(-c2ccccc2)nc2c1cnn2C(C)C 1.05%
O=C(O)c1ccccc1CSc1nc2ccccc2s1 -2.6%
Cc1ccc(-c2cc(C(=O)N3CCc4ccccc4C3)no2)cc1 -0.51%
Cc1ccc(Cn2cc(C(=O)NN)c(=O)c3ccc(F)cc32)cc1 0.01%
CC(=O)[C@@]12O[C@@H]1C[C@H]1[C@@H]3CC[C@H]4C[C@@H](O)CC[C@]4(C)[C@H]3CC[C@@]12C 0.23%
CC(=O)Oc1cc2c(C(=O)NCCN3CCOCC3)c(C)oc2c2ccccc12 -2.28%
O=C(C1=C[C@H](c2ccc(C(F)(F)F)cc2)C[C@H](OCc2ccc(CO)cc2)O1)N1CCN(Cc2ccccc2)CC1 -1%
CC(=O)N1CCSc2ccc(S(=O)(=O)N3CCC(C)CC3)cc21 2.25%
COc1cc(/C=C2\C(=N)N3N=C(CC(=O)N4CCOCC4)SC3=NC2=O)cc(OC)c1OC -4.67%
CCOc1ccc(N(CC(=O)NCCOc2ccccc2OC)S(=O)(=O)c2ccccc2)cc1 4.02%
CCCOC(=O)Cc1c(O)c2ccccc2[nH]c1=O 1.56%
CC1(C)Cc2cccc(OCC(=O)NCc3ccccc3)c2O1 0.56%
Cc1ccc(Br)c(NS(=O)(=O)c2cccc(C(=O)N3CCNC(=O)C3)c2)c1 -0.69%
Cc1[nH]c2ccccc2c1/C=C(/C#N)C(=O)NC(C)C -1.7%
CC(NC(=O)C(C)(C)C)C(c1cccs1)N1CCN(Cc2ccccc2)CC1 (configuration not stated) -2.35%
COc1ccc2c(c1)c1nc3n(c(=O)c1n2CC(=O)Nc1ccccc1)CCS3 -0.03%
CCOC(=O)c1nn(-c2cccc(C)c2)cc1C(=O)c1ccccc1 -1.22%
CC(C)C(=O)Nc1c(O)c2ccccc2[nH]c1=O -1.36%
Cc1cccc(OCC(O)CN2CCN(CCN3C(=O)c4cccc5cccc(c45)C3=O)CC2)c1C (configuration not stated) -8.18%
CCCCc1ccc(NC(=O)NCc2cccnc2)cc1 4.26%
CCN(CCCNC(=O)c1ccc2c(c1)NC(=O)CN2C)c1cccc(C)c1 2.85%
CCCCOC(=O)c1ccc(NC(c2ccc(C)cc2)P(=O)(OC)OC)cc1 (configuration not stated) 7.2%
C=CCn1c(SCCOc2ccc(OC)cc2)nnc1C(NC(=O)c1ccc(OC)cc1)C(C)C (configuration not stated) 0.39%
CCOC(=O)c1csc(NC(=O)c2ccc(S(=O)(=O)N3CCCC3)cc2)n1 0.72%
CCc1nn(CCCC(=O)Nc2ccc(C)c(C)c2)c(=O)c2cc3occc3n12 1.46%
CCOc1ccccc1Nc1nnc(SCC(=O)Nc2cc(C)on2)s1 3.25%
O=C(OCC(=O)N1CCCCC1)c1ccc(OC(F)(F)F)cc1 7.21%
COc1ccc2c(-c3ccccc3)cc(SCC(=O)N(C)C3CCS(=O)(=O)C3)nc2c1 (configuration not stated) -3.71%
CCCC1CCC(=NNC(=S)NCCc2ccccc2)CC1 (configuration not stated) 1.89%
Cc1cc(Cl)ccc1OCCCC(=O)Nc1cccc(-n2cnnn2)c1 6.2%
Brc1ccc(C2=CC(c3ccco3)n3ncnc3N2)cc1 (configuration not stated) 5.82%
O=C(c1cccc(Br)c1)N1CCN(C2=NS(=O)(=O)c3ccccc32)CC1 -5.26%

inhibition, active:
O=C(/C=C/c1ccc(OCc2c(F)cccc2Cl)cc1)N1CCOCC1 21.1%
CCN(CC)c1ccc2cc(C(N)=O)/c(=N\NC(=O)c3ccncc3)oc2c1 64.9%
CCOc1cc2c(Cl)ncnc2c(OCC)c1OCC 17.1%
O=C(CCc1ccc(S(=O)(=O)N2CCOCC2)cc1)Nc1ccc2ccccc2c1 26.8%
O=C(/C=C(O)/C=C/c1ccc(O)cc1)/C=C/c1ccc(O)cc1 138%
CC1(C)Cc2cccc(OCC(=O)N3CCN(c4ccc([N+](=O)[O-])cc4)CC3)c2O1 18.8%
CCN1/C(=C\c2ccc3ccccc3[n+]2CC)Sc2cc(C)ccc21 73.9%
O=C(C1=C[C@H](c2coc3ccccc3c2=O)C[C@H](OCc2ccc(CO)cc2)O1)N1CCN(Cc2ccccc2)CC1 18.4%
COc1ccc(N=C(C)c2sc3ccccc3c2O)cc1 41.2%
COc1ccc(C(=O)Nc2nc(-c3ccc(S(=O)(=O)N4CCOCC4)cc3)cs2)cc1 24.5%
N#C/C(=C\c1ccc(N2CCOCC2)o1)C(=O)N1CCOCC1 20.9%
Fc1ccc2[nH]c3c(N4CCSCC4)ncnc3c2c1 17.6%
NC(=O)c1c(Nc2nc3c(F)cccc3s2)sc2c1CCCC2 24.3%
O=C(N/N=C/c1ccc(OC(=O)c2ccccc2Cl)cc1)c1ccc(O)cc1 17.1%
Cc1ccnc(-n2sc3ccccc3c2=O)n1 57.8%
CS(=O)(=O)N(Cc1ccccc1)c1ccc(C(=O)NN=C2CCCCCC2)cc1 18.7%
C=CCC1=C/C(=C\c2c(N)n3nc(CC(=O)N4CCOCC4)sc3nc2=O)C=C(OC)C1=O 68.9%
COc1ccc(NS(=O)(=O)c2ccc(NC(=S)NC(=O)/C=C/c3ccc(C)cc3)cc2)nn1 24.2%
Cn1c2ccccc2c2cc(/C=C(\NC(=O)c3ccccc3)C(=O)NCC(=O)O)ccc21 32.5%
